Test systems include SR leukemia; RPMI-8226 leukemia; OVCAR-8 ovarian; OVCAR-5 ovarian; OVCAR-4 ovarian; SK-OV-3 ovarian; IGROV1 ovarian; OVCAR-3 ovarian; HS 578T breast; NCI/ADR-RES ovarian; T-47D breast; BT-549 breast; MDA-MB-435 melanoma; SW-620 colon; MCF7 breast; HCT-116 colon; HCC-2998 colon; KM12 colon.
Common to all, as to assay: NCI-60 one-dose screen, 48 h (100 = growth as untreated, 0 = no growth, -100 = all killed)
What all share (details): 10 µM unless noted

About 83,000 compounds went through this panel and 20% of them were active in at least one assay; those are over-represented in the sample as a whole.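 Note: values are percent growth. 100 is the growth of untreated cells, values between 100 and 0 indicate rising inhibition; between -100 and 0 indicates cell death.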 Values without a mark were called inactive. Activity calls are given as the source filed them. How the source made its calls: active means growth percent below 10; inactive means the rest.

`O=C(O)c1cn(C2CC2)c2cc(N3CCN(C(=O)N/N=C/c4ccccc4)CC3)c(F)cc2c1=O`: the growth is 54.4% in the experiment with SR leukemia; 104% with RPMI-8226 leukemia; 96.3% with OVCAR-8 ovarian; 110% in the experiment with OVCAR-5 ovarian; 102% in the experiment on OVCAR-4 ovarian; 95.8% in the experiment on SK-OV-3 ovarian. The growth is 102% in the experiment with IGROV1 ovarian; 102% in the experiment with OVCAR-3 ovarian; 105% with HS 578T breast; 97.4% in the experiment with NCI/ADR-RES ovarian; 91.4% in the experiment on T-47D breast; 92.6% in the experiment on BT-549 breast. Besides, the growth is 106% with MDA-MB-435 melanoma; 110% with SW-620 colon; 97.3% with MCF7 breast; 108% in the experiment on HCT-116 colon; 99.9% in the experiment with HCC-2998 colon; 94.8% with KM12 colon.
As to `N#C/C(=C\c1ccc(-c2ccc(Cl)cc2)o1)c1ccc(Cl)cc1`, the growth is 59.6% in the experiment on SR leukemia; 44.8% in the experiment on RPMI-8226 leukemia; 58.4% with OVCAR-8 ovarian; 68.1% with OVCAR-5 ovarian; -14.1% (active) in the experiment with OVCAR-4 ovarian; 75.5% in the experiment with SK-OV-3 ovarian. Also, the growth with IGROV1 ovarian is 23.6%; with OVCAR-3 ovarian, 56.4%; with HS 578T breast it was 29.8%; with NCI/ADR-RES ovarian, 60%; in the experiment with T-47D breast it was 51.2%; with BT-549 breast, 79.5%. For the same compound, the growth in the experiment with MDA-MB-435 melanoma is 85.1%; in the experiment with SW-620 colon, 66.2%; in the experiment on MCF7 breast it was 62.1%; with HCT-116 colon, 12.7%; in the experiment with HCC-2998 colon, 96.4%; with KM12 colon it was 88.9%.
In the case of `CCOc1ccc(NC(=O)c2cc(OC)c(OC)c(OC)c2)cc1`, the growth is 24.7% with SR leukemia; 27% with RPMI-8226 leukemia; 49.5% in the experiment on OVCAR-8 ovarian; 94% in the experiment on OVCAR-5 ovarian; 65% in the experiment on OVCAR-4 ovarian; 40.6% in the experiment on SK-OV-3 ovarian. For the same compound, the growth was 53.1% in the experiment on IGROV1 ovarian; -3.43% (active) in the experiment with OVCAR-3 ovarian; 26.8% in the experiment with HS 578T breast; 11.5% in the experiment with NCI/ADR-RES ovarian; 37.2% with T-47D breast; 44.5% in the experiment with BT-549 breast. Also, the growth is -10.9% (active) in the experiment with MDA-MB-435 melanoma; 31.6% with SW-620 colon; 20.8% with MCF7 breast; 18% with HCT-116 colon; 55.5% with HCC-2998 colon; 22.8% in the experiment on KM12 colon.
For the compound `C#CC#CC#CC#CC#CC#CC#CC#CC[C@H]1OC[C@@H](COC(=O)O[C@@H](C(=O)O[C@H]2C[C@@]3(O)[C@@H](OC(=O)c4ccccc4)[C@@H]4[C@]5(OC(C)=O)CO[C@@H]5C[C@H](O)[C@@]4(C)C(=O)[C@H](OC(C)=O)C(=C2C)C3(C)C)[C@@H](NC(=O)c2ccccc2)c2ccccc2)O1`, the growth in the experiment on SR leukemia was 25.9%; in the experiment on RPMI-8226 leukemia, 26%; with OVCAR-8 ovarian, 59.7%; in the experiment on OVCAR-5 ovarian, 47%; in the experiment on OVCAR-4 ovarian, 68.3%; in the experiment with SK-OV-3 ovarian it was 61.7%. Further, the growth was 49.2% in the experiment on IGROV1 ovarian; 22.6% in the experiment with OVCAR-3 ovarian; 44.3% in the experiment on HS 578T breast; 108% with NCI/ADR-RES ovarian; 53.4% in the experiment with T-47D breast; 53.2% with BT-549 breast. Moreover, the growth is -47.8% (active) in the experiment on MDA-MB-435 melanoma; 42.4% in the experiment with SW-620 colon; 33.7% with MCF7 breast; 18% in the experiment with HCT-116 colon; 48.3% in the experiment on HCC-2998 colon; 16.7% in the experiment on KM12 colon.
For the compound `CS(=O)(=O)Nc1cc(-c2ccc3ncnc(Nc4ccc5c(cnn5Cc5cccnc5)c4)c3c2)cnc1Cl`, the growth in the experiment on SR leukemia is 21.5%; in the experiment with RPMI-8226 leukemia, 54.7%; in the experiment with OVCAR-8 ovarian, 75.6%; in the experiment with OVCAR-5 ovarian, 49%; with OVCAR-4 ovarian it was 74.6%; in the experiment with SK-OV-3 ovarian, 58.4%. For the same compound, the growth in the experiment with IGROV1 ovarian was 3.96% (active); in the experiment on OVCAR-3 ovarian, 19.2%; with HS 578T breast, -2.21% (active); in the experiment with NCI/ADR-RES ovarian, 93.2%; in the experiment on T-47D breast, 0.364% (active); with BT-549 breast it was 17.1%. For the same compound, the growth with MDA-MB-435 melanoma was 53.9%; with SW-620 colon it was 66.8%; with MCF7 breast, 15.2%; in the experiment with HCT-116 colon it was 69.8%; in the experiment on HCC-2998 colon, 65.7%; in the experiment on KM12 colon, 82.9%.
Regarding `O=C(N/N=C/c1ccc([N+](=O)[O-])cc1)c1ccc2nc(-c3ccc(Cl)cc3)[nH]c2c1`, the growth in the experiment with SR leukemia was -8.49% (active); with RPMI-8226 leukemia, 10.8%; in the experiment with OVCAR-8 ovarian it was 21.6%; in the experiment with OVCAR-5 ovarian it was 53.2%; in the experiment on OVCAR-4 ovarian it was 23%; with SK-OV-3 ovarian it was 60.5%. Besides, the growth in the experiment with IGROV1 ovarian was 19.1%; in the experiment with OVCAR-3 ovarian, 11.3%; in the experiment with HS 578T breast, 36.8%; with NCI/ADR-RES ovarian it was 77.3%; in the experiment on T-47D breast it was 10.5%; with BT-549 breast, 14%. Besides, the growth is 47.6% in the experiment on MDA-MB-435 melanoma; 12.7% in the experiment on SW-620 colon; 0.723% (active) in the experiment on MCF7 breast; 14.6% with HCT-116 colon; 14.9% in the experiment with HCC-2998 colon; 13% with KM12 colon.
Consider `CCNC(=O)Oc1ccc(/C(=C(/C)Cc2ccc(OC)cc2)c2ccc(OCCN3CCCCCC3)cc2)cc1`, for which the growth with SR leukemia was -51.7% (active); with RPMI-8226 leukemia, 20.3%; in the experiment with OVCAR-8 ovarian, 75.4%; in the experiment with OVCAR-5 ovarian, 94.8%; in the experiment on OVCAR-4 ovarian, 87.9%; with SK-OV-3 ovarian it was 87.7%. Moreover, the growth in the experiment with IGROV1 ovarian was 78%; in the experiment with OVCAR-3 ovarian it was 59.5%; in the experiment on HS 578T breast, 67.2%; with NCI/ADR-RES ovarian, 76.7%; in the experiment on T-47D breast, 35.9%; with BT-549 breast, 89.1%. Further, the growth was 81.6% with MDA-MB-435 melanoma; 70.7% with SW-620 colon; 22.2% with MCF7 breast; 56.3% in the experiment on HCT-116 colon; 63.3% in the experiment with HCC-2998 colon; 53.9% in the experiment on KM12 colon.
`CCN1C(=S)N(CC)C2C1NC(=S)N2/N=C/C=C/c1ccccc1OC` (configuration not stated): the growth with SR leukemia is 15.2%; in the experiment with RPMI-8226 leukemia, 24.6%; with OVCAR-8 ovarian, 12.5%; in the experiment on OVCAR-5 ovarian, 27.2%; in the experiment with OVCAR-4 ovarian it was 44.2%; with SK-OV-3 ovarian it was 35%. The growth was 19.5% in the experiment with IGROV1 ovarian; -48% (active) in the experiment with OVCAR-3 ovarian; 16.3% with HS 578T breast; -9.38% (active) in the experiment on NCI/ADR-RES ovarian; 59.4% with T-47D breast; 13.5% in the experiment on BT-549 breast. Further, the growth is -42.8% (active) in the experiment on MDA-MB-435 melanoma; 23.8% in the experiment with SW-620 colon; 17.9% in the experiment with MCF7 breast; 13.6% with HCT-116 colon; 11.6% with HCC-2998 colon; 15% with KM12 colon.
On to `CC[C@@H](c1ccc2cc(OC)ccc2c1)C(C)(C)C(=O)F`, for which the growth in the experiment on SR leukemia is 112%; in the experiment on RPMI-8226 leukemia, 146%; with OVCAR-8 ovarian it was 94.8%; with OVCAR-5 ovarian it was 86.2%; in the experiment with OVCAR-4 ovarian it was 109%; in the experiment on SK-OV-3 ovarian, 107%. The growth in the experiment on IGROV1 ovarian was 28.3%; in the experiment on OVCAR-3 ovarian it was 85.7%; in the experiment with HS 578T breast, 91.8%; in the experiment on NCI/ADR-RES ovarian it was 77.5%; in the experiment on T-47D breast, 118%; in the experiment on BT-549 breast, 19.9%. Further, the growth was 102% with MDA-MB-435 melanoma; 94.6% with SW-620 colon; 108% in the experiment with MCF7 breast; 85.6% in the experiment with HCT-116 colon; 55.1% with HCC-2998 colon; 107% in the experiment with KM12 colon.
